Among the data in paper PMC7862700, “An all-to-all approach to the identification of sequence-specific readers for epigenetic DNA modifications on cytosine” are binding signal values, retold here.

Common to all, as to assay: DAPPL (digital affinity profiling via proximity ligation, sequencing); 10 mM Tris-HCl pH 7.5, 50 mM NaCl, 1 mM DTT, 4% glycerol, room temperature, 30 min; GST-TFs on glutathione beads, 16-mer random dsDNA library, 0.1% formaldehyde crosslink after washing; high values mean tight binding
One experiment concerns the target T1, FEV (Homo sapiens, UniProt Q99581 1-238).
T1 sequence: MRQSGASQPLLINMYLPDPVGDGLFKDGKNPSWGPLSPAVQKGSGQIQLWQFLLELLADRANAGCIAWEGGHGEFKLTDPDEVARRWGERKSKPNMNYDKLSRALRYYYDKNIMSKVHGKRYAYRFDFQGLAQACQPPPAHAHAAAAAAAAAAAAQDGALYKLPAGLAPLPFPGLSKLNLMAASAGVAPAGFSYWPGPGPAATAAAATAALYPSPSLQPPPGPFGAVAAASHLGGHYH
The settings on record: protein: recombinant; tags: N-terminal GST; dsDNA, one strand shown. A digest of the protocol:
(§1)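 Human transcription factors carrying a GST fusion were produced in yeast, bound to glutathione beads, tagged with DNA barcodes and pooled together with a tag-only sample. Each pool was held with 200 nmole of a random double-stranded 16-mer DNA library in Tris/NaCl/DTT/glycerol buffer for 30 min at room temperature, then washed, crosslinked in 0.1% formaldehyde, proximity-ligated with BsaI/T4 ligase (1 h, 37 °C), PCR-amplified and sequenced on an Illumina NextSeq500. Binding signal is the read frequency of each hexamer for a given factor divided by its frequency in the tag-only sample.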

The next experiment addresses ETV5 (Homo sapiens, UniProt P41161 1-510). To be noted: protein: recombinant; tags: N-terminal GST; dsDNA, one strand shown. A digest of the protocol: as §1
A further experiment concerns the target HSF1 (Homo sapiens, UniProt Q00613 1-529). The settings on record: protein: recombinant; tags: N-terminal GST; chain copies: 3; dsDNA, one strand shown. A digest of the protocol:
as §1

The target in a further experiment is T2, SPIC (Homo sapiens, UniProt Q8N5J4 1-248).
T2 sequence: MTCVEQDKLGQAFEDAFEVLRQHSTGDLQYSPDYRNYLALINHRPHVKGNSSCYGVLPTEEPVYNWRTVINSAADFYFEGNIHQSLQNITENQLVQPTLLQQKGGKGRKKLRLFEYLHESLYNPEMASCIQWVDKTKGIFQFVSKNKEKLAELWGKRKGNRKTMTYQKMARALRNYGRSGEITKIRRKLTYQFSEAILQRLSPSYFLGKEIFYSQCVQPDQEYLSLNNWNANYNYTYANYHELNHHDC
The settings on record: protein: recombinant; tags: N-terminal GST; dsDNA, one strand shown. The method, boiled down:
as §1

In another experiment the target is ELF4 (Homo sapiens, UniProt Q99607 1-663). The settings on record: protein: recombinant; tags: N-terminal GST; dsDNA, one strand shown. The method, boiled down:
as §1

Another experiment concerns the target T3, ELK4 (Homo sapiens, UniProt P28324-2 1-405).
T3 sequence: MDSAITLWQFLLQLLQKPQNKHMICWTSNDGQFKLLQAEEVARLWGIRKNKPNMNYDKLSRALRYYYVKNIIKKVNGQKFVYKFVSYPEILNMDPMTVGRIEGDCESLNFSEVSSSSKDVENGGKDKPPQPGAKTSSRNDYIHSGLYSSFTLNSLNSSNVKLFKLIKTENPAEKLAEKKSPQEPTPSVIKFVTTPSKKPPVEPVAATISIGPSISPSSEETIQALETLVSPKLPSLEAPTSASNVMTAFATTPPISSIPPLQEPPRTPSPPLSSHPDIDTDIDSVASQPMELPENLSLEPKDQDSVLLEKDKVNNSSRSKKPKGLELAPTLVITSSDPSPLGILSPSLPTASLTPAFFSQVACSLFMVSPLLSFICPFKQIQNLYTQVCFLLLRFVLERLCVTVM
The settings on record: protein: recombinant; tags: N-terminal GST; dsDNA, one strand shown. A digest of the protocol: as §1

The target in a further experiment is T4, ETV2 (Homo sapiens, UniProt O00321 1-342).
T4 sequence: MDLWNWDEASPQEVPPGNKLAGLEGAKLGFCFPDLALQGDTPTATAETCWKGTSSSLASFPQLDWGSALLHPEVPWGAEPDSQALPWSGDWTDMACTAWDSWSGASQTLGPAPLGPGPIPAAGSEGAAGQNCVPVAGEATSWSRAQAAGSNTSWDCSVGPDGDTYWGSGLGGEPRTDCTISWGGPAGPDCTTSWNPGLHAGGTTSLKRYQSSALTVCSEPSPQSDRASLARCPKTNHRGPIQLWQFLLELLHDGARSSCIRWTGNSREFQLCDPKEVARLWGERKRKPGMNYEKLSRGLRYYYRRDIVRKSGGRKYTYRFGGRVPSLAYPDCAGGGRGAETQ
To be noted: protein: recombinant; tags: N-terminal GST; dsDNA, one strand shown. A digest of the protocol: as §1

A further experiment concerns the target T5, ELF3 (Homo sapiens, UniProt P78545 1-371).
T5 sequence: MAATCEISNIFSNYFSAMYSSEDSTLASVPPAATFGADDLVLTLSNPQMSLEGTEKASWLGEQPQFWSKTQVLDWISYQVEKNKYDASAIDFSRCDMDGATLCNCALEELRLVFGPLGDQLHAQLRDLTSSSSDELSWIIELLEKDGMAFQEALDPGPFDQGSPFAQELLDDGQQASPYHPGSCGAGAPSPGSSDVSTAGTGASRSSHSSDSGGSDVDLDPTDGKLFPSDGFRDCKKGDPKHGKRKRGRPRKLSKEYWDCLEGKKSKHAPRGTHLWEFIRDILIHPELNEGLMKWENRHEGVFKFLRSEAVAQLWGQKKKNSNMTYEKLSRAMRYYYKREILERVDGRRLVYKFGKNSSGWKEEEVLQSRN
To be noted: protein: recombinant; tags: N-terminal GST; dsDNA, one strand shown. A digest of the protocol: as §1

The target in a further experiment is CRX (Homo sapiens, UniProt O43186 1-299). To be noted: protein: recombinant; tags: N-terminal GST; dsDNA, one strand shown. A digest of the protocol:
as §1

The next experiment concerns the target ETV1 (Homo sapiens, UniProt P50549 1-477). The settings on record: protein: recombinant; tags: N-terminal GST; dsDNA, one strand shown. A digest of the protocol: as §1
A further experiment concerns the target T6, ERF (Homo sapiens, UniProt P50548 1-548).
T6 sequence: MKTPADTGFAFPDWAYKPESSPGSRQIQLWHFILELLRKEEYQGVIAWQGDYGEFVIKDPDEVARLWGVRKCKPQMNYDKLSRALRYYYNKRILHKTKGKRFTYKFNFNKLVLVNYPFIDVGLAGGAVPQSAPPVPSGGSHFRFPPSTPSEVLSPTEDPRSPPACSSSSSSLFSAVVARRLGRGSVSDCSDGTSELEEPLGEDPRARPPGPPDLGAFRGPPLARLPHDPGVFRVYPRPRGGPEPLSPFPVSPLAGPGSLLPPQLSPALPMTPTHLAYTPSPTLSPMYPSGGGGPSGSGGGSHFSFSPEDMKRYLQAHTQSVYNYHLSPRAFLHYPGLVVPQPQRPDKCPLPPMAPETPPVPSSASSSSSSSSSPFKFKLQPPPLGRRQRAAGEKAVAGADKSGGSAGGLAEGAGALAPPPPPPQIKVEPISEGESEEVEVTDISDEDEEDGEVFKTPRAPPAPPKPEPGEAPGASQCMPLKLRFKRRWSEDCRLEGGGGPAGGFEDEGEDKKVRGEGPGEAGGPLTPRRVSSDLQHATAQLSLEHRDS
To be noted: protein: recombinant; tags: N-terminal GST; dsDNA, one strand shown. A digest of the protocol:
as §1

For another experiment, the target named is T7, ETV3L (Homo sapiens, UniProt Q6ZN32 1-361).
T7 sequence: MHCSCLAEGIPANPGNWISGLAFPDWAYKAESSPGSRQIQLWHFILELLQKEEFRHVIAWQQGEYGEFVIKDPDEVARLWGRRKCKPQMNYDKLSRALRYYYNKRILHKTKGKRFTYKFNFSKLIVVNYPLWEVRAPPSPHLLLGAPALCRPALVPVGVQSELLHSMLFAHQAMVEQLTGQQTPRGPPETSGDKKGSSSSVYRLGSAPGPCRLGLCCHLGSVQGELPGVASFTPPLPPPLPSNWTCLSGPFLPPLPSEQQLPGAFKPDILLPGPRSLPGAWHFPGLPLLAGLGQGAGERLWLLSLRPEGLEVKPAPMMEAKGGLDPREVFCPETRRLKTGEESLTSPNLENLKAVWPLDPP
To be noted: protein: recombinant; tags: N-terminal GST; dsDNA, one strand shown. A digest of the protocol: as §1

A further experiment concerns the target T8, ETS2 (Homo sapiens, UniProt P15036 1-469).
T8 sequence: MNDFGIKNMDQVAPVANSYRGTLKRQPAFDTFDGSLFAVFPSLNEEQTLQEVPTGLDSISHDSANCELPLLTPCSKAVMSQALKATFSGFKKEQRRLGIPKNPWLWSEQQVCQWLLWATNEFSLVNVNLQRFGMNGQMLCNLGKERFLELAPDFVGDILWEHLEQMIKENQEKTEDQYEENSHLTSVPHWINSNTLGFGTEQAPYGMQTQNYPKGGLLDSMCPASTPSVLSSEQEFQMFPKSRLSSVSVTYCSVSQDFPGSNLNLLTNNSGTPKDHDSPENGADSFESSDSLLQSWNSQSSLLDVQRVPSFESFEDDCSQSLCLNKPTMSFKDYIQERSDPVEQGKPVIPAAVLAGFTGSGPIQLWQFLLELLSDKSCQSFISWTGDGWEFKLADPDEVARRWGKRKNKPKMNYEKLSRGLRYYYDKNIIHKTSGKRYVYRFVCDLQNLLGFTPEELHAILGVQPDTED
To be noted: protein: recombinant; tags: N-terminal GST; dsDNA, one strand shown. The method, boiled down: as §1

The next experiment addresses T9, SPDEF (Homo sapiens, UniProt O95238 1-335).
T9 sequence: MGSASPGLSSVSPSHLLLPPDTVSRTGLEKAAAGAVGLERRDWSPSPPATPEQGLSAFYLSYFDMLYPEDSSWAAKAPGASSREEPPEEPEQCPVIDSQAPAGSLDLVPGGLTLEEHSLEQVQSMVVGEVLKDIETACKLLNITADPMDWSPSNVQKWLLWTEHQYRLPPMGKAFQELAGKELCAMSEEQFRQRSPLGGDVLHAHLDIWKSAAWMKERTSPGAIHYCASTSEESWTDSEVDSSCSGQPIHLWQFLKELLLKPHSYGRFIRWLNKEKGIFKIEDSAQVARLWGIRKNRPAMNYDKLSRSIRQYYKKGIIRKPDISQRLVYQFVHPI
The settings on record: protein: recombinant; tags: N-terminal GST; dsDNA, one strand shown. The method, boiled down:
as §1

For another experiment, the target named is T10, ETV7 (Homo sapiens, UniProt Q9Y603 1-341).
T10 sequence: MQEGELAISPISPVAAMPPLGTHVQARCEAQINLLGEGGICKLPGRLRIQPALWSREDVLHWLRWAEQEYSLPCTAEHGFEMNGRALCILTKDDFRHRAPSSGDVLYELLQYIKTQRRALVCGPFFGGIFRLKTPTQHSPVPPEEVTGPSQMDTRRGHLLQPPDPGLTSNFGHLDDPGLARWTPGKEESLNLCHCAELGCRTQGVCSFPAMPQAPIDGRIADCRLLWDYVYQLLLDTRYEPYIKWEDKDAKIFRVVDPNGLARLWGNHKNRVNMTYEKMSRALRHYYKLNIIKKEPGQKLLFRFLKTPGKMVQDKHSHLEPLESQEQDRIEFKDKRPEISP
To be noted: protein: recombinant; tags: N-terminal GST; dsDNA, one strand shown. The method, boiled down:
as §1

For the next experiment, the target named is T11, ELF5 (Homo sapiens, UniProt Q9UKW6-2 1-255).
T11 sequence: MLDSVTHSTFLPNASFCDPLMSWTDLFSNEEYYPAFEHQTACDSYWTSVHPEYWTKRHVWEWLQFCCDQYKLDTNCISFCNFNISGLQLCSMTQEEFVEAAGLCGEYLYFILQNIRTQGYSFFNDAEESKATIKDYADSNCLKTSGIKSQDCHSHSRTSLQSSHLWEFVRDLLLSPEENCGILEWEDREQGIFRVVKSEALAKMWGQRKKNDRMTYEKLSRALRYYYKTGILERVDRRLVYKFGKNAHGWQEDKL
To be noted: protein: recombinant; tags: N-terminal GST; dsDNA, one strand shown. A digest of the protocol:
as §1

The target in another experiment is T12, ETV3 (Homo sapiens, UniProt P41162-2 1-143).
T12 sequence: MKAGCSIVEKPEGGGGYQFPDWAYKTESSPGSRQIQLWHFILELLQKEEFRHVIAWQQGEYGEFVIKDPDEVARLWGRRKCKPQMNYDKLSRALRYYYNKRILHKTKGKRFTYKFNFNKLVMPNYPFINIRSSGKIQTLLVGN
To be noted: protein: recombinant; tags: N-terminal GST; dsDNA, one strand shown. The method, boiled down:
as §1

The next experiment has as its target ETV6 (Homo sapiens, UniProt P41212 1-452). The settings on record: protein: recombinant; tags: N-terminal GST; dsDNA, one strand shown. A digest of the protocol: as §1

Chain of ETV1 (P50549 whole entry): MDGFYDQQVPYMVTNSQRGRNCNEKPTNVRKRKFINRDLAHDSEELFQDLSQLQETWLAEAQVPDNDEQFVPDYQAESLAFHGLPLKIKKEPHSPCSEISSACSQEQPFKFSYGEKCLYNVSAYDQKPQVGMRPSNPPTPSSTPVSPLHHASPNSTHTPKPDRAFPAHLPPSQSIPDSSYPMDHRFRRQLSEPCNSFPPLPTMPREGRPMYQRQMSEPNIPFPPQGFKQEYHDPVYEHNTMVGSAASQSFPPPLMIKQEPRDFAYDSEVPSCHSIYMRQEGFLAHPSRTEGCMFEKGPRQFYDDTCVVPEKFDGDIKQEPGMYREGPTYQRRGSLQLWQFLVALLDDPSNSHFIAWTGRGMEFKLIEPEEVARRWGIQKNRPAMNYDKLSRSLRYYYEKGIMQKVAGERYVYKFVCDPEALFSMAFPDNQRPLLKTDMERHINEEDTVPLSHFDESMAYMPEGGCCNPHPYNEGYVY
Chain of HSF1 (Q00613 whole entry): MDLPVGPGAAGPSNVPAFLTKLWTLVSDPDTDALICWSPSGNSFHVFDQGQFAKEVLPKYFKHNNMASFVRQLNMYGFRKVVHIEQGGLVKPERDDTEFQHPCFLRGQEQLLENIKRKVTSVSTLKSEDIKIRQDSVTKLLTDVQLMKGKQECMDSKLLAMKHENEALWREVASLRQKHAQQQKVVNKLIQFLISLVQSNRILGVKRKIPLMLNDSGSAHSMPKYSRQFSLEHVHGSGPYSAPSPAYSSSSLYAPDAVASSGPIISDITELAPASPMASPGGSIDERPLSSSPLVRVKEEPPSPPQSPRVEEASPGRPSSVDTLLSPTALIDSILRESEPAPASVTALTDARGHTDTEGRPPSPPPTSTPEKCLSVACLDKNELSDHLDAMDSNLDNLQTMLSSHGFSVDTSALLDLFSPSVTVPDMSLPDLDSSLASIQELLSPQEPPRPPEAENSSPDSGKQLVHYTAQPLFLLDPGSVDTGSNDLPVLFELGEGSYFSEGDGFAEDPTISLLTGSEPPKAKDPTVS
Chain of ETV6 (P41212 whole entry): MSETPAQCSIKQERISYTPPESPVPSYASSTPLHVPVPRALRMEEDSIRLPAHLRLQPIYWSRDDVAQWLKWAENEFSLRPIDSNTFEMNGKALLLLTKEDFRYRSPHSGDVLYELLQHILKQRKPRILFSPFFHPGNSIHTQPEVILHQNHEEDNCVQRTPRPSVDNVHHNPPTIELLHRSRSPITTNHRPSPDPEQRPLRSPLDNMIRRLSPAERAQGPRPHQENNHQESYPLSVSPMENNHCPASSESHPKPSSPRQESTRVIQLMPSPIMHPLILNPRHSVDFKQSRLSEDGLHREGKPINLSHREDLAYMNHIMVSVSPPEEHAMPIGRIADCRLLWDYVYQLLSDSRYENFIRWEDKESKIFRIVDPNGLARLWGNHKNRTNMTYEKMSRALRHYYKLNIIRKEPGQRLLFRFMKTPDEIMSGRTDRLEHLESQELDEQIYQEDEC
Chain of CRX (O43186 whole entry): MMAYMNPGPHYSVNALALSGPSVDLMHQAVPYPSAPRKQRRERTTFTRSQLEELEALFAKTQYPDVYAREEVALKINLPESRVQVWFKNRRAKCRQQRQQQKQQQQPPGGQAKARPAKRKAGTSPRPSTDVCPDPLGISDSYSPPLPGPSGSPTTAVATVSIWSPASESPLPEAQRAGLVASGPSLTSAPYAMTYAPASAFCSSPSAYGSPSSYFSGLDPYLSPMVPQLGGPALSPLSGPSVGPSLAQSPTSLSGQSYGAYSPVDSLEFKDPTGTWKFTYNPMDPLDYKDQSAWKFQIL
Chain of ETV5 (P41161 whole entry): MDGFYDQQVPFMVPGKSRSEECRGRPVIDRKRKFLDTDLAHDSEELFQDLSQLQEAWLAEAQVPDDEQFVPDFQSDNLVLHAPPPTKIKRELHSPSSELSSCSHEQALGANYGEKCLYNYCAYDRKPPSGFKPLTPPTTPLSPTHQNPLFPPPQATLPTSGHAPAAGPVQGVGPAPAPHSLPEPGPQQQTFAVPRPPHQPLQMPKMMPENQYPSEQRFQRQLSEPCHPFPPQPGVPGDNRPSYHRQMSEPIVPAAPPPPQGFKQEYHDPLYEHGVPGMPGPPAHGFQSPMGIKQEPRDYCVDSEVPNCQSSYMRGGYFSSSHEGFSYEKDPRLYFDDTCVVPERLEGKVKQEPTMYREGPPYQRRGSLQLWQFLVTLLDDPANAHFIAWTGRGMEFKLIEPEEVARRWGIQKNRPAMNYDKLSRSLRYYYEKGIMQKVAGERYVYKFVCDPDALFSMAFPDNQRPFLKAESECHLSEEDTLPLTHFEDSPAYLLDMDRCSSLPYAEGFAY
Chain of ELF4 (Q99607 whole entry): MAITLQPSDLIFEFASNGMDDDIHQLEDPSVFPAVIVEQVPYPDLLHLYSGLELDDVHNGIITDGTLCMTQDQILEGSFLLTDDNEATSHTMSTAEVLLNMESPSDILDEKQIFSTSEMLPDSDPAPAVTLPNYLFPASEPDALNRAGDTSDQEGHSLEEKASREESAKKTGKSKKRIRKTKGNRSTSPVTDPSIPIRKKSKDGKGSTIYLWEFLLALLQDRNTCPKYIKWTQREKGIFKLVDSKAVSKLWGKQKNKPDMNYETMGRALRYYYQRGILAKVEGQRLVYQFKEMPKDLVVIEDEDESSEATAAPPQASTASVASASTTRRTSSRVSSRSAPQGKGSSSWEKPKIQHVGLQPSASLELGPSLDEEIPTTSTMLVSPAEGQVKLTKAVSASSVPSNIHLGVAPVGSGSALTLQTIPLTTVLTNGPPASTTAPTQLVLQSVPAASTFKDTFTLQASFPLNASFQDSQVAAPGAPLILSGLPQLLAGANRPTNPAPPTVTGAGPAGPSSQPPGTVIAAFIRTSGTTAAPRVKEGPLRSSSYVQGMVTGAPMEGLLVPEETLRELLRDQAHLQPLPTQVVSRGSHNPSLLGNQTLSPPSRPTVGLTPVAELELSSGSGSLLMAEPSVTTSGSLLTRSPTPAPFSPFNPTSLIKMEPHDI

TTCTAT: the binding signal with FEV was 1.4 fold enrichment (6-mer frequency, TF over GST control); with ETV5 it was 1.43 fold enrichment (6-mer frequency, TF over GST control); with HSF1, 2.05 fold enrichment (6-mer frequency, TF over GST control); in the experiment with SPIC, 1.44 fold enrichment (6-mer frequency, TF over GST control); with ELF4, 1.4 fold enrichment (6-mer frequency, TF over GST control); with ELK4, 1.52 fold enrichment (6-mer frequency, TF over GST control). Also, the binding signal is 1.32 fold enrichment (6-mer frequency, TF over GST control) with ETV2; 1.28 fold enrichment (6-mer frequency, TF over GST control) in the experiment with ELF3; 1.67 fold enrichment (6-mer frequency, TF over GST control) in the experiment with CRX; 1.3 fold enrichment (6-mer frequency, TF over GST control) with ETV1; 1.46 fold enrichment (6-mer frequency, TF over GST control) with ERF; 1.35 fold enrichment (6-mer frequency, TF over GST control) with ETV3L. In addition, the binding signal with ETS2 was 1.38 fold enrichment (6-mer frequency, TF over GST control); with SPDEF, 1.35 fold enrichment (6-mer frequency, TF over GST control); with ETV7, 1.33 fold enrichment (6-mer frequency, TF over GST control); with ELF5, 1.3 fold enrichment (6-mer frequency, TF over GST control); in the experiment with ETV3, 1.33 fold enrichment (6-mer frequency, TF over GST control); with ETV6, 1.28 fold enrichment (6-mer frequency, TF over GST control).
